In the experiment the target is rat Corticotropin Releasing Factor Receptor (CRF), Crhr1 (gene 58959) (UniProt P35353). The experiment is described as follows: NVS_GPCR_rCRF: NovaScreen (NVS) G Protein-Coupled Receptor Assay for rat Corticotropin Releasing Factor Receptor (CRF) (AID 2283300). The protocol: NVS_GPCR_rCRF is a biochemical, single-readout assay that uses extracted gene-proteins from Rat cortical membranes in a tissue-based cell-free assay. Measurements were taken 2 hours after chemical dosing in a 96-well plate.NVS_GPCR_rCRF is one of one assay component(s) measured or calculated from the NVS_GPCR_rCRF assay. It is designed to make measurements of radioligand binding, a form of binding reporter, as detected with scintillation counting signals by […] radiodetection technology.Data from the assay component NVS_GPCR_rCRF was analyzed into 1 assay endpoint. This assay endpoint, NVS_GPCR_rCRF, was analyzed in the positive analysis fitting direction relative to DMSO as the negative control and baseline of activity. […] Furthermore, this assay endpoint can be referred to as a primary readout, because the performed assay has only produced 1 assay endpoint. […]
Binding assays used specific radioligands (tritiated, iodinated) with non-radioactive competitive displacement ligands in agonist or antagonist protocols (as indicated) and various reference compounds and inhibitors to titrate specific binding to receptors and transporters. Most enzyme assays (CYPs, kinases, phosphatases, proteases, HDACs) used recombinant protein and specific substrates (fluorescence mostly, some colorimetric and radioactive) and inhibitors, followed by a biochemical separation of substrate and product. […]

Results filed as inconclusive are left out. Active and inactive are the calls of the source. Rule for the calls: active = hit-call score of the fitted dose curve at least 0.9, where 1 is the maximum; inconclusive = response in the unintended direction; inactive = score below 0.9.

Sequence of rat Corticotropin Releasing Factor Receptor (CRF), Crhr1 (gene 58959) (P35353 whole entry, looked up): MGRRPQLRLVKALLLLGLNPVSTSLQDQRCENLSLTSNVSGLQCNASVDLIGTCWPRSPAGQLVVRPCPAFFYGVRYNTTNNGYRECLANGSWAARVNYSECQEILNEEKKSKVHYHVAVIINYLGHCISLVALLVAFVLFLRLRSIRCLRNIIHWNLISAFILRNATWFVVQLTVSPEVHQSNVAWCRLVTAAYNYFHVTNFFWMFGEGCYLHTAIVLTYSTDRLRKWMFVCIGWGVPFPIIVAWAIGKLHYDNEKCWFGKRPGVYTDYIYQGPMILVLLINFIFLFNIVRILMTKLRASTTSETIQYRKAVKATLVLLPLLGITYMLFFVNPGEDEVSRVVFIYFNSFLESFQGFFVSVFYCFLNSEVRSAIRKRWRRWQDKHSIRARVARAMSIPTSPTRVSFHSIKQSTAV

For the compound `COC(=O)c1ccccc1N`, the outcome was inactive. For the compound `CCC[CH2][Sn]([Cl])([CH2]CCC)[CH2]CCC`, the AC50 is 3.75 µM (active).

As a reminder, the AC50 is the concentration at which the activity in the assay is half-maximal.

The values are drawn from PubChem BioAssay (EPA / NIEHS).
